The values below come from the supplement of paper PMC6555819.

The subject of this assay is PPARg:RXRa (NR concentration 180 nM, RXRa partner concentration 90 nM). Description: PBM binding z-score (relative to random genomic background probes); higher = stronger binding; sequences stand for … in GC…GCGATTGACAGCGTAGAATGAAGG
The gist of the method: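 Custom Agilent 4×180K protein-binding microarrays carried double-stranded probes. Their 34-nt variable regions held direct-repeat seeds, single-nucleotide variants, half-site ablations and random human genomic background sequences. Arrays were incubated 1 h with ligand-free nuclear receptor dimers in PBS pH 7.4, 2% milk, 0.02% Triton X-100, 1 mM DTT, 0.2 mg/mL BSA and 0.4 mg/ml salmon testes DNA. Antibodies against each partner (one per run) detected binding, and scanned fluorescence was regression-normalized. Binding z-scores use random background probes as reference.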
Turning to GCATATAGGTAATACAAGGTAAAAGTCCGATTGT, the PBM binding z-score is 1.14.
ACTCGGAGGAGAAAGGTCAGAGCTACGCCAGTGA: the PBM binding z-score worked out at 3.76.
For the sequence CCTTACTGGTCACTGACAGGTTATAGCATTTGGA, the PBM binding z-score was determined as 0.266.
For ATCTCTAGGGAAAAGTTCAGTGAATCCCGAGGAT the value was 4.59; for TCACGGAGGACACGAAGGTCAGAGCTTTCCAGAG, 0.712.
The figure for CGTACTAGGTCAGAACAGGACAGTGAAGGATGAT is 4.39.
For CGAACTAGGTTAAGGACAGTGAATCTCCGCACGC the value was 2.85; for TCAGACAGGTGAAGGTAACTCTGGTACGCAGTCG, 0.517; for TAGCCTAGATCATGCGGGCCAGTATAGTGTCGGC, 0.0405.
AATACAGGGTCATCGTAGGCAAGAGTACGCACAG displayed a PBM binding z-score of 7.
ATCTCTAGGTCAGACTCAGTTCAGTGAAGAACGC displayed a PBM binding z-score of 3.02.
The figure for CCAGACAGGTGAGTAGGTAACTCAGCCTCGATTA is 0.545; for TCTGCTAGCTCAGTTGGTCAGCTAACGAGCTGCC it is -1.22.
The figure for CTACCAAGGTGAACAAGCTCGTTGATTACTATTC is 0.332.
For CCGATTGGGGCAGAAAGGTTACCATACCATCCGG the value was 2.06; for ATATGTAGATTACATCCGGGTCATTCAGGCTATG, 1.42.
The sequence CCTCGGAGGACATAAGGTCAGAGCTGTCCGCTTT yielded a PBM binding z-score of 0.338.
The figure for TCTTGTAGATCAAGCTGGTTAAGAAAGCCTGAGT is -0.868; for AGAATGAGTTTAAGATCAGGGAAACAGAATACAT it is 0.814; for ATACCAAGGTGATCGTGAGGTCGTTGAGACTAAC it is 0.356.
The figure for GCTCGGAGGACATGGTCAGAGCTTTGTCCGTAGA is -0.763; for CCGAGTAGGTTATGGGGCATACAGGCAACGGTGA it is 3.69.
For CGTCCAAGGTCAAAGGTCAGTTAAGAGATGACGG the value was 10.5.
Take CTAGCAAGGTGAACAAGGTCGTTGATTACTATTC: the PBM binding z-score worked out at 0.843.
The figure for ACAGACAGGTGATGATGGTAACTCAGGCTATCAT is 0.679; for CAAACTAGGTCACAGAGGTCCAAGTCCGTGCGTA it is 8.72.
For TAGCCTTGGTCATGCGGGCCAGTATAGTGTCGGC the value was -0.423; for CCAGACAGGTGAATGGTAACTCAGTCTGGTACGC, 0.419; for GCTGATAGGTCAACTGATGGTCAGCTAAAGCTCG, 3.41.
The figure for AGAACGAGGGCCCGCTGAGTTGATAGCAGAGTAG is -0.00223; for ATATGTAGGTTACGGGTCATTCAGGTTGGTTCGC it is 9.4.
CCTCCAAGGTCAATGCTAGGTCAGTGAAAGCATT registered a PBM binding z-score of 3.95.
For CCTCGGAGGAAAGAAGGTCAGAGCTGTCCGCTTT the value was -0.343; for ACTACCAGGCCAAGGGTCACTCAAGATTAGTCCG, 8.68.
For CCGACTGGGGCATAAGGTTAGCATAAGCCAGCCC, the PBM binding z-score was determined as 1.7.
The figure for TCTTGTAGATCAAAGGTTAAGATAGCCGAAGCCT is 8.74; for ACTATTTGGTCAGCTGAGGTCACACACAATTCGG it is 1.86; for CGTTAAAGTTCAACTAAGGTAACGTAAAGCACGC it is 3.71.
AGTCAATGTTCACTAGGTAACGTAAGATTCAGCT had a PBM binding z-score of 0.656.
The figure for AGTCAAAGTTCACTAGTTAACGTAAGATTCAGCT is 5.33.
